Screening data deposited in PubChem BioAssay by National Center for Advancing Translational Sciences (NCATS).
mIDH1 inhibitor: inhibitors of human mutant IDH1 R132H; O75874; IDH1-R132H enzyme, NADPH consumption, diaphorase/resazurin fluorescence; Potency, µM (series often up to 76.6 µM), for the others: at the highest dose activity change, negative = inhibition, usual class: inhibitors; 390,000 tested, 0.093% active; AID 602179; note: % is set by controls: 0 for no effect and ±100 for the full control effect; nearly all actives have a fitted effect of over 65% in size
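IDH1-R132H (0.5 ug/mL) preincubated 30 min with compound, then NADPH (0.016 mM) and alpha-KG (2 mM) added; 80 min at RT, pH 7.5. Remaining NADPH coupled via diaphorase/resazurin to fluorescence (540/590 nm); concentration-response curves normalized to no-enzyme control.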
TrxR1 substrate: rat thioredoxin reductase 1 substrate activity. 390,000 tested, 0.01% active. Potency, µM (top dose mostly 114 µM), for inactives: top-dose activity change, negative = substrate turnover. O89049. purified TrxR1 substrate turnover, NADPH consumption readout; note: % is set by controls: 0 for no effect and ±100 for the full control effect; nearly all actives have a fitted effect of over 50% in size
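Rat TrxR1, dispensed at 90 nM, was prereduced with 400 uM NADPH (final) for 5 min at ~22 deg C, then incubated with compound 15 min before 400 uM selenite. A first-read NADPH fluorescence drop versus no-compound background flagged substrates.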
12-LOX inh: ALOX12 (human) lipoxygenase inhibition | P18054 | purified 12hLO, xylenol orange hydroperoxide absorbance | Potency, µM (titrated, usually from 108 µM), without a hit: at the top dose activity change, negative = inhibition, actives largely listed as inhibitors | 580,000 tested, 1.1% active; note: % is set by controls: 0 for no effect and ±100 for the full control effect
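Hydroperoxide product was detected by ferrous iron/xylenol orange as the 573 to 405 nm absorbance ratio. Arachidonic acid at 40 uM (final) was turned over for 30 min at room temperature by 150 nM human 12hLO, pH 7.0 Hepes buffer, after 15 min compound preincubation.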
GRP78 ERSR act: induces the endoplasmic reticulum stress response in human glioma cells; 420,000 tested, 0.02% active; U87-MG GRP78 promoter luciferase reporter, 16 h; Potency, µM, for the others: at the highest dose activation, most hits filed as activators; note: series mostly up to about 76 µM; % of control where 0% means no effect; nearly all actives have a fitted effect of over 35% in size
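Stably transfected U87-MG human glioma cells carrying a GRP78-based luminescent sensor were seeded at 1000 cells/well, pin-dosed with compounds and incubated 16 h. Luciferase reagent was then added, and end-point luminescence was read after 10 min at room temperature.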
Apoferritin bind: candidate novel general anesthetic via apoferritin binding; P02791; apoferritin/1-aminoanthracene competitive binding, fluorescence; Potency, µM (titrated, usually from 77.5 µM), for the others: at the top dose activity change, negative = displacement, most hits filed as inhibitors; 350,000 tested, 0.074% active; AID 485281; note: % is set by controls: 0 for no effect and ±100 for the full control effect; nearly all actives have a fitted effect of over 20% in size
Target sequence (P02791 2-175 limits assumed): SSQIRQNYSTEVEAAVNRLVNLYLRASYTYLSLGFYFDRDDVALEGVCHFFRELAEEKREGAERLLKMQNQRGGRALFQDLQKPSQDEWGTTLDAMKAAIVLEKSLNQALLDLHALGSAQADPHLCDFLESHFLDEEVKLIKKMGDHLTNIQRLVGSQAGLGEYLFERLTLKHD
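Concentration-response curves derived by four-parameter Hill fitting of normalized fluorescence, where compounds displaced 1-AMA from 10 uM horse apoferritin following a brief 10 min room-temperature incubation; propofol titration acted as positive control.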
rTrxR1 inhibitor: rat TrxR1 inhibition | 390,000 tested, 1% active | AID 588453 | recombinant rTrxR1, NADPH fluorescence consumption, selenite substrate | O89049 | Potency, µM (top dose mostly 114 µM), without a hit: at the highest dose activity change, negative = inhibition, actives largely listed as inhibitors; note: % is set by controls: 0 for no effect and ±100 for the full control effect; nearly all actives have a fitted effect of over 65% in size
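Rat TrxR1 (90 nM in the dispensed reagent) was pre-reduced with 400 uM NADPH for 5 min at room temperature, then incubated with compound for 15 min. After 400 uM selenite was added, NADPH fluorescence (Ex 340/Em 450 nm) was followed for 8 min.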
* = called active by the depositor; i = inactive; ? = inconclusive; / = no result shown; [ ] = dose if it differs, or a comment. The list is not random: actives were taken first. Their share in the collection is about 1.7%. Calls come from the whole dose curve; as a rule, active = well fitted curve in the direction sought with a large enough effect; inconclusive = small, poorly fitted or top-dose-only effect, or another doubt; inactive = no such curve, though single readings can be large; an effect the other way counts as inactive or inconclusive. Potency is the fitted concentration of half-maximal effect.

SMILES | mIDH1 inhibitor | TrxR1 substrate | 12-LOX inh | GRP78 ERSR act | Apoferritin bind | rTrxR1 inhibitor
Cn1c(-c2ccc(Br)cc2)cnc1NCc1ccc(C#N)cc1 | 0% | 13% | 2.5µM* | -4% | -20% | 40%
COc1ccc(CN2CCNC(=O)C2CC(=O)NCCN2CCCCC2=O)c(F)c1 (centres undefined) | -9% | 3% | -8% | -5% | -4% | -22%
Cc1noc(C)c1-c1nc(N2CCNCC2)c2ccccc2n1 | / | / | -14% | -5% | -6% | /
Cc1nnc2ccc(NC(C)C)nn12 | / | / | 17% | / | / | /
CC(C)CCC(CCNCc1ccco1)c1ccco1 (centres undefined) | / | / | 0.45µM* | / | / | /
N#Cc1ccc(OCC(=O)c2ccc3c(c2)OCCO3)cc1 | / | / | -8% | / | / | /
Clc1ccc(CN2CC[C@H](c3nc4cc(Cl)ccc4o3)C2)cc1 | / | / | 22µM* | / | / | /
COc1ccc(Nc2nc(-c3ccccc3F)nc3ccccc23)cc1OC | 0% | -7% | ? | 6% | -15% | -1%
CCOC(=O)C1(CCCc2ccccc2)CCN(C(=O)COC)CC1 | 10% | 5% | 0% | -3% | -8% | 18%
c1ccc(-c2cnc(CSc3nnnn3-c3ccccc3)o2)cc1 | / | / | 6% | / | / | /
COc1ccc(OC)c(C2CC(=O)N3CN(c4ccccc4)CSC3=C2C#N)c1 (centres undefined) | -1% | 3%[57.1 µM] | ? | -5% | ? | ?
COc1ccc(C(=O)NCS(=O)(=O)c2ccc(C)cc2)cc1 | 0% | 3% | -10% | -4% | -13% | 28µM*
C=CCn1c(SCC(=O)NCc2ccco2)nnc1-c1ccc2ccccc2n1 | 5% | -7% | -26% | -1% | 4% | 79µM*
COc1cc(/C=C2\C(=O)ON=C2c2ccccc2)cc(Br)c1O | -2% | -15% | ? | -14% | -1% | 11µM*
Cc1cccc(NC(=S)NC(=O)Cc2ccccc2)c1C | 0% | -14% | 0% | 4% | -8% | 56µM*
O=C(c1sc2cc(F)ccc2c1Cl)N1CCN(c2cccc(Cl)c2)CC1 | 6% | -1% | -13% | -3% | -6% | -5%
O=S(=O)(Nc1ccc(C(O)(C(F)(F)F)C(F)(F)F)cc1)c1cccc2ccccc12 | / | / | 45µM* | -5% | / | /
COCCC(=O)N1CC[C@H]2COC(=O)N2c2cc(F)ccc2C1 | / | / | 10%[176 µM] | / | / | /
CCc1ccc(NC(=O)CC2C(=O)OCCN2CC)cc1 (centres undefined) | 11% | 10%[11.4 µM] | -22% | -2% | -11% | 6.3µM*
O=C1NC[C@@H](CCCCN2C[C@H](Cc3ccc(O)cc3)N(CCc3ccc(O)cc3)C(=O)C2=O)N(CC2CCCCC2)C1=O | / | / | -17% | / | / | /
CCC(=O)NC(=S)Nc1ccc(NC(=O)c2ccco2)cc1 | -5% | 2%[57.1 µM] | -26% | 8% | 1% | -1%[57.1 µM]
O=C(NC(=S)NNC(=O)c1ccccc1[N+](=O)[O-])c1ccc(Br)cc1 | -11% | 4% | 3.5µM* | 0% | -10% | -15%
S=C(NCC1CCCCC1)Nc1cccnc1 | 3% | -2% | -2% | -1% | -8% | -3%
COc1ccccc1N1CCN(CCCN2C(=O)C3CCCCN3C2=O)CC1 (centres undefined) | 4% | 5% | 0% | -1% | / | 25%
Cc1ccc(C(=O)Nc2nc(-c3ccco3)c(-c3ccco3)s2)o1 | -3% | -7% | ? | 2% | / | 25µM*
COc1ccc(C2CC(=O)N3CN(C4CCCCC4)CSC3=C2C#N)c(OC)c1 (centres undefined) | 5% | 4% | 40µM* | -1% | -11% | -19%
COc1ccc(C(=O)CCN2CCC(C)CC2)cc1 | -2% | 0% | -14% | -8% | 5% | 0.71µM*
O=C(C1CCOCC1)N1CCOC[C@H](Oc2ccc(C(F)(F)F)cc2)C1 | / | / | 36%[176 µM] | / | / | /
